From PMC13494018
A number with no mark means an inactive call. How the calls were made is not given here.

B1: design_608_fd41b8f9-4da9-4c78-93ec-aaa316ed4933_1798_dldesign_0_cycle1_af2pred (protein)
chain: NEAIKEAEKAAKEAKEAYKKAGEVSGETEKAERMIKRVEELLEAGKKDPSKAEKYKAQIEALRDHAKEVLKKAEAKKKA
B2: design_608_fd41b8f9-4da9-4c78-93ec-aaa316ed4933_209_dldesign_0_cycle1_af2pred (protein)
chain: AEEEEEKKREKLLEEAKKLGKEAAKYVKKAIAKGKTEEATALAAEASKALLALYDLDAAGEPYEKAKAEYDKIKELTEKIKALAE
B3: design_608_fd41b8f9-4da9-4c78-93ec-aaa316ed4933_998_dldesign_0_cycle1_af2pred (protein)
chain: SELAKKAIEHLKKAIELAKTDPKYAPQIIAAAKAAIAALEKGDYEKAYKEASKALSIAYAAGNKEAEEELSEALYYIVKASK
B4: design_608_fd41b8f9-4da9-4c78-93ec-aaa316ed4933_704_dldesign_0_cycle1_af2pred (protein)
chain: DAAAATARALADQAVAAGKAGEEGDLATAKAARETLAALREELRKLVEEDPSVAPYASAGMAEGYQAIAEGFKKNS
B5: design_608_fd41b8f9-4da9-4c78-93ec-aaa316ed4933_1906_dldesign_0_cycle1_af2pred (protein)
chain: DVKKEAEKLRDKGKERAKRRLEDAKKISPQYAEAAYEALEQASKNAKKLAEKYPEAKEIYEELAKYFEEQAKKAKEIAE
B6: design_608_fd41b8f9-4da9-4c78-93ec-aaa316ed4933_796_dldesign_0_cycle1_af2pred (protein)
chain: EEAKEKAKKLEEEALKKAKEAGELIGKPKQVVHLTKLAIEDPELIPLAKKAILEAAKELKKKDPEKGKKAEELAKEMEKYVKEANKLK
B7: design_608_fd41b8f9-4da9-4c78-93ec-aaa316ed4933_446_dldesign_0_cycle1_af2pred (protein)
chain: LEATAEAYAEAILHAGEEAAKVAKKLSEELAEEVRKKAEEFAKKALDDPSKAKEYLKKAREYFKKVVEEVKEKL
B8: design_608_fd41b8f9-4da9-4c78-93ec-aaa316ed4933_750_dldesign_0_cycle1_af2pred (protein)
chain: GEETEKLKKELEKAEKEAKEALKKAKELTKEEAKKLLSEQAAKVAELAAESSKDKEVSKEAKKVLKEVRKEGKEILEEK
B9: design_608_fd41b8f9-4da9-4c78-93ec-aaa316ed4933_1393_dldesign_0_cycle1_af2pred (protein)
chain: STVEEALAAAKKNIAAAKAAAAAGDFAAAAAALHEARENVSVIYANDKEKGEELRKEVTAVRAEIRAKEEAA
B10: design_608_fd41b8f9-4da9-4c78-93ec-aaa316ed4933_1350_dldesign_0_cycle1_af2pred (protein)
chain: SEAYKEFHEALQYATDAGYEYAKNPEEGKKELAKAEEHLKKAEELADPETAAKMREIYERRLAREKERAERLKKERN
B11: design_608_fd41b8f9-4da9-4c78-93ec-aaa316ed4933_1451_dldesign_0_cycle1_af2pred (protein)
chain: GSAAAAAAAAAAAIQAQQDKAMEYADEIYEKISKEVGKSTGIKVASDAFSYAMKTDFETGKKYGEEKEIKVIKEAKKK
B12: design_608_fd41b8f9-4da9-4c78-93ec-aaa316ed4933_265_dldesign_0_cycle1_af2pred (protein)
chain: GLKEELRKLATQYMHEAAEYAAEAEHLANRGGDLAEVEEAAKKAKEYAEKSIELMKEAGTEEEYEKAKKVAEKLIARAEAALKKK
B13: design_608_fd41b8f9-4da9-4c78-93ec-aaa316ed4933_228_dldesign_0_cycle1_af2pred (protein)
chain: GEEVIKEIAEEEIKEAEKTLKEAEKLLKKGGTEEAKEAVEKAKEYIKKGKEKLEEGDYKTAYSLATLGKHNAEIAIKLIKEKN
B14: design_608_fd41b8f9-4da9-4c78-93ec-aaa316ed4933_669_dldesign_0_cycle1_af2pred (protein)
chain: KEELKKALEKTRKEVKAAAAGKPQDVIDVIRKGAKEAEKLNKNAGILLEAAANRAEFAGATPAEAAAIALKAIERAEKE
B15: design_608_fd41b8f9-4da9-4c78-93ec-aaa316ed4933_627_dldesign_0_cycle1_af2pred (protein)
chain: SEKKKVGEEAYKVASRALSIAYAKGDKEFEEKAEELLEKVEEVKKNGNLEEAKKALEEAKALLKEAEKLAKER
B16: design_608_fd41b8f9-4da9-4c78-93ec-aaa316ed4933_323_dldesign_0_cycle1_af2pred (protein)
chain: VLEEVLKLGKEAAEALLKPNGKEEAAKLVEEAEKVVKSHPNAPTEASYVLVTMRRAVRKPDHEEGAKRVREAVEEAE
B17: design_608_fd41b8f9-4da9-4c78-93ec-aaa316ed4933_509_dldesign_0_cycle1_af2pred (protein)
chain: EEEKSKLTREAADAVRTFGKNATKARPEMSRLEVMDKIDAGLENPELLKETTEEYAEAAKEKGLEEDAEKIKESGKILLKYVKE
B18: design_608_fd41b8f9-4da9-4c78-93ec-aaa316ed4933_1790_dldesign_0_cycle1_af2pred (protein)
chain: MEFIKEVSKKVHDTRFYLDSVALKASEEDRKKLEEMRKEVGELMLKAQKAYKEDPEEGKKLAEEALKKAEEAYKYAKSIEE
B19: design_608_fd41b8f9-4da9-4c78-93ec-aaa316ed4933_1100_dldesign_0_cycle1_af2pred (protein)
chain: ELAKEIEKFAEEAKERAKKGNPEEAREAYREFREKAKKIAEEDPSVAELASKKAAEVAEVAAEAIYKKLKE
B20: design_608_fd41b8f9-4da9-4c78-93ec-aaa316ed4933_544_dldesign_0_cycle1_af2pred (protein)
chain: AAAAAAEAAAKVAKVKELAKEAAEDPSKAPEVYKEGKKIADAATPETAAAIAAEMHKGHEERAENSWKRSRE
B21: design_608_fd41b8f9-4da9-4c78-93ec-aaa316ed4933_615_dldesign_0_cycle1_af2pred (protein)
chain: DPAEELAKKLLEIADLAAKPETLEKALEEAEKLKEEALKLAEKYADDPALKKKYLKAAKTAESFIEDIKRSKEL
B22: design_608_fd41b8f9-4da9-4c78-93ec-aaa316ed4933_1103_dldesign_0_cycle1_af2pred (protein)
chain: SPQAAADALRAAQRLLREAGARAEAAGAQEAADLLRQASFALAGTGADEALALIDAAAAAYPEVAPLLDEARAAARAYGELLN
B23: design_608_fd41b8f9-4da9-4c78-93ec-aaa316ed4933_581_dldesign_0_cycle1_af2pred (protein)
chain: SEELEKVKKLLEKGIETAKKNPVKGASLLLKAEHMAKQLAEKKKGTEEAKELEELSKKAKEEFDKAAKKISE
B24: design_608_fd41b8f9-4da9-4c78-93ec-aaa316ed4933_1306_dldesign_0_cycle1_af2pred (protein)
chain: GKEEAEKILKEAKAKLDALAKENPALAPLAAEAKERIEKKYKKAIEADEKDPKQGKAAAEALKEFAKNAVAAVEKKK
B25: design_608_fd41b8f9-4da9-4c78-93ec-aaa316ed4933_536_dldesign_0_cycle1_af2pred (protein)
chain: NNAEASKLAHEGYEYRAEGAQLSKKNPAKAAVLFEEAAKKFAEAAKLAEDPEDKKLLQAYADRALAEAKKAAAEAAKALA
B26: design_608_fd41b8f9-4da9-4c78-93ec-aaa316ed4933_1632_dldesign_0_cycle1_af2pred (protein)
chain: EAEKKFKEAKKLASEAAEKLATLAAEAAFKGKEELAKEAREALKKLREKGKEAEKLYKEDPEKAAKVLKKAAEEALKKAEKLEKEL
B27: design_608_fd41b8f9-4da9-4c78-93ec-aaa316ed4933_1756_dldesign_0_cycle1_af2pred (protein)
chain: AQKAVAEAAQAALIAKSAADVSKNIDAETLEEIAKEAKKAAEKAEKEAPEAKEVIEPAKKEAEKLEKIAKEKKA
B28: design_608_fd41b8f9-4da9-4c78-93ec-aaa316ed4933_1455_dldesign_0_cycle1_af2pred (protein)
chain: HMSELTKKTSDVISEAVKTSREAVKEAEKKDPALGEKLKEFYTKALLDAQDGDPFKGATELLKKAKADLAAVKAS
B29: design_608_fd41b8f9-4da9-4c78-93ec-aaa316ed4933_913_dldesign_0_cycle1_af2pred (protein)
chain: ATLAELSAAFAKAYELIAEGEKASPEEGVKLMEKAKEEVEAARKLAEASADKEAALAGVERLAKRVEENKAKAEAKLKAA
B30: design_608_fd41b8f9-4da9-4c78-93ec-aaa316ed4933_1483_dldesign_0_cycle1_af2pred (protein)
chain: METKRLSEAHRIAVRAAQAAGAAATTAAEKAAIAAAKFQAVDSDPEELIAILRATGAAFPKQAPHFDAAVAEIEKAIEEY
B31: design_608_fd41b8f9-4da9-4c78-93ec-aaa316ed4933_1810_dldesign_0_cycle1_af2pred (protein)
chain: MEELKKVVEETKEYAKKLIESDGFSLVGKSAYEAAEKALKEGNLEKAKEIYEKTKKMYERAEEYEKLAEEREKKYL
B32: design_608_fd41b8f9-4da9-4c78-93ec-aaa316ed4933_1151_dldesign_0_cycle1_af2pred (protein)
chain: SMAEEEKKEKEKKKAETLALNAKGLEAIDKGDFTTAAKLYEKAAEVAPTEELKKRAEKGAKAMKKLEKAAKE
B33: design_608_fd41b8f9-4da9-4c78-93ec-aaa316ed4933_922_dldesign_0_cycle1_af2pred (protein)
chain: GETEKLREEAQKLMDEAVDLLDKAKTEEEVEKAVEIAEEAYKVAAKATPEIAESALKGYKGLKKMAEEIKKVLKK
B34: design_608_fd41b8f9-4da9-4c78-93ec-aaa316ed4933_1719_dldesign_0_cycle1_af2pred (protein)
chain: DGYEKGKAVAERFKEDAEKIGNTEAAAEGLELLAEQWKAYAEKNTPEEAKEANKAAKEFKEEAKKYKEKAKA
B35: design_608_fd41b8f9-4da9-4c78-93ec-aaa316ed4933_1401_dldesign_0_cycle1_af2pred (protein)
chain: MEEEAKKYVEYTKKKAEEAKKNAKKAKEAGASQEAIQLFIDAAQYYLLAASAAENSPKYLPYAKEETKKGEELLKKGKKLFEEE
B36: design_608_fd41b8f9-4da9-4c78-93ec-aaa316ed4933_1539_dldesign_0_cycle1_af2pred (protein)
chain: SKRKEAARIAAEIVRRGHRIGAALARTIGPAAGAATEATLEELADLALEDPEKGRELGEAAVAAAEAAIAAARAA
B37: design_608_fd41b8f9-4da9-4c78-93ec-aaa316ed4933_1545_dldesign_0_cycle1_af2pred (protein)
chain: GSSVHKELADKLKKAIEEGEAAAKAGDVEKGKQIYADALGEVLGYPEASRQKLLDLPAKEGYEKAKKLLTNAYDGLSSLAKK
B38: design_608_fd41b8f9-4da9-4c78-93ec-aaa316ed4933_287_dldesign_0_cycle1_af2pred (protein)
chain: MEAENMEKAIKKLREGKAALKTTPEEAARVLRAQAKELKELAKKSSPENAAFMETQAKAMEKKAKELEAKAAA

Target: VTCN1, Q7Z7D3
Sequence (Q7Z7D3 whole entry): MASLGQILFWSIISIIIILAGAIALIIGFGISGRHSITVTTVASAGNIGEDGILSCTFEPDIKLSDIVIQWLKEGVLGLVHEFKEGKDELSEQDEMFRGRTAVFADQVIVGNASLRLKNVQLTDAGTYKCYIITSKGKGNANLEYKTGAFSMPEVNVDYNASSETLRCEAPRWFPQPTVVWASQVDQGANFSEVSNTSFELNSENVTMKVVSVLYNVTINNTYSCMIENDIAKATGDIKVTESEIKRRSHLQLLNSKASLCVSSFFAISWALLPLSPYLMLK

Row | Binder | binding in a display sort
1 | B1 | not found
2 | B2 | not found
3 | B3 | not found
4 | B4 | not found
5 | B5 | not found
6 | B6 | not found
7 | B7 | not found
8 | B8 | not found
9 | B9 | not found
10 | B10 | not found
11 | B11 | not found
12 | B12 | not found
13 | B13 | not found
14 | B14 | not found
15 | B15 | not found
16 | B16 | not found
17 | B17 | not found
18 | B18 | not found
19 | B19 | not found

Row | Binder | binding in a display sort
20 | B20 | not found
21 | B21 | not found
22 | B22 | not found
23 | B23 | not found
24 | B24 | not found
25 | B25 | not found
26 | B26 | not found
27 | B27 | not found
28 | B28 | not found
29 | B29 | not found
30 | B30 | not found
31 | B31 | not found
32 | B32 | not found
33 | B33 | not found
34 | B34 | not found
35 | B35 | not found
36 | B36 | not found
37 | B37 | not found
38 | B38 | not found
